# From PubChem BioAssay AID1159580 (chemical genetic matrix, 2015)
# Among all 5,500 compounds or so, about 2,000 (36%) were called active. About 18% were inconclusive and are not listed. Some of the results follow. Values without a mark were called inactive. No stated cut-off is given here; in the data, active means normalized growth mostly below about 0.91 (no sharp cut-off); inconclusive means no clear call, values can overlap the other calls; inactive means mostly above about 0.92.
# Test: chemical genetic growth profiling, strain panel (AID 1159580);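 further: tested at 20 µM; growth read once vehicle control cultures reached saturation at 30 °C; 1 = growth at the plate median or of vehicle wells; lower values mean less growth of the strain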
# Settings: growth OD
# [1] = S. cerevisiae deletion strains, locus YDL101C, strain DUN1, hits give low values
# [2] = S. cerevisiae deletion strains, locus YHR030C, strain SLT2, hits give low values
compound,measurement,setting,value
O=C(Nc1cc(C(F)(F)F)cc(C(F)(F)F)c1)C(c1ccccc1)C1CCCC1 (stereo not drawn),normalized growth,"S. cerevisiae deletion strains, locus YAL013W, strain DEP1, hits give low values",1.02
same,normalized growth,"S. cerevisiae deletion strains, locus YBR229C, strain ROT2, hits give low values",1.01
same,normalized growth,[1],1.02
same,normalized growth,"S. cerevisiae deletion strains, locus YDR150W, strain NUM1, hits give low values",1.02
same,normalized growth,"S. cerevisiae deletion strains, locus YEL061C, strain CIN8, hits give low values",0.969
same,normalized growth,"S. cerevisiae deletion strains, locus YGR078C, strain PAC10, hits give low values",1.03
same,normalized growth,[2],1.06
same,normalized growth,"S. cerevisiae deletion strains, locus YHR087W, strain rtc3, hits give low values",1
same,normalized growth,"S. cerevisiae deletion strains, locus YJL187C, strain SWE1, hits give low values",1.02
same,normalized growth,"S. cerevisiae deletion strains, locus YJR043C, strain POL32, hits give low values",1.01
same,normalized growth,"S. cerevisiae deletion strains, locus YJR075W, strain HOC1, hits give low values",1.03
same,normalized growth,"S. cerevisiae deletion strains, locus YLR039C, strain RIC1, hits give low values",1.04
same,normalized growth,"S. cerevisiae deletion strains, locus YLR058C, strain SHM2 (second series), hits give low values",1
same,normalized growth,"S. cerevisiae deletion strains, locus YLR085C, strain ARP6, hits give low values",1.01
same,normalized growth,"S. cerevisiae deletion strains, locus YLR262C, strain YPT6, hits give low values",0.998
same,normalized growth,"S. cerevisiae deletion strains, locus YML094W, strain GIM5, hits give low values",1.02
same,normalized growth,"S. cerevisiae deletion strains, locus YMR219W, strain ESC1, hits give low values",1
same,normalized growth,"S. cerevisiae deletion strains, locus YMR263W, strain SAP30, hits give low values",1.02
same,normalized growth,"S. cerevisiae deletion strains, locus YMR307W, strain GAS1, hits give low values",1.04
same,normalized growth,"S. cerevisiae deletion strains, locus YNL153C, strain GIM3, hits give low values",1.01
same,normalized growth,"S. cerevisiae deletion strains, locus YNL298W, strain CLA4 (second series), hits give low values",1.03
same,normalized growth,"S. cerevisiae deletion strains, locus YNL322C, strain KRE1, hits give low values",1.01
same,normalized growth,"S. cerevisiae deletion strains, locus YNR030W, strain Alg12, hits give low values",1.01
same,normalized growth,"S. cerevisiae deletion strains, locus YPL055C, strain LGE1, hits give low values",1.03
same,normalized growth,"S. cerevisiae deletion strains, locus YPL241C, strain CIN2, hits give low values",1.03
same,normalized growth,"S. cerevisiae deletion strains, locus YPR135W, strain CTF4, hits give low values",1.01
same,normalized growth,"S. cerevisiae strains, strain wild type, hits give low values",1
O=C(Nc1cc(C(F)(F)F)cc(C(F)(F)F)c1)C(Cl)(Cl)Cl,normalized growth,"S. cerevisiae deletion strains, locus YAR019C, strain CDC15, hits give low values",0.964
same,normalized growth,"S. cerevisiae deletion strains, locus YBL105C, strain PKC1, hits give low values",0.958
same,normalized growth,"S. cerevisiae deletion strains, locus YBR135W, strain CKS1, hits give low values",0.962
same,normalized growth,"S. cerevisiae deletion strains, locus YBR136W, strain MEC1, hits give low values",0.965
same,normalized growth,"S. cerevisiae deletion strains, locus YBR160W, strain CDC28, hits give low values",0.969
same,normalized growth,"S. cerevisiae deletion strains, locus YDL017W, strain CDC7, hits give low values",0.959
same,normalized growth,"S. cerevisiae deletion strains, locus YDL028C, strain MPS1, hits give low values",0.966
same,normalized growth,[1],0.97
same,normalized growth,"S. cerevisiae deletion strains, locus YDL108W, strain KIN28, hits give low values",0.957
same,normalized growth,"S. cerevisiae deletion strains, locus YDL132W, strain cdc53, hits give low values",0.955
same,normalized growth,"S. cerevisiae deletion strains, locus YDL214C, strain PRR2, hits give low values",0.919
same,normalized growth,"S. cerevisiae deletion strains, locus YDR052C, strain DBF4, hits give low values",0.964
same,normalized growth,"S. cerevisiae deletion strains, locus YDR054C, strain cdc34, hits give low values",0.948
same,normalized growth,"S. cerevisiae deletion strains, locus YDR226W, strain ADK1, hits give low values",0.959
same,normalized growth,"S. cerevisiae deletion strains, locus YDR477W, strain SNF1, hits give low values",0.921
same,normalized growth,"S. cerevisiae deletion strains, locus YER123W, strain YCK3, hits give low values",0.878
same,normalized growth,"S. cerevisiae deletion strains, locus YER133W, strain GLC7, hits give low values",0.918
same,normalized growth,"S. cerevisiae deletion strains, locus YFL009W, strain cdc4, hits give low values",0.951
same,normalized growth,"S. cerevisiae deletion strains, locus YFL029C, strain CAK1, hits give low values",0.962
same,normalized growth,"S. cerevisiae deletion strains, locus YFR003C, strain YPI1, hits give low values",0.955
same,normalized growth,"S. cerevisiae deletion strains, locus YFR019W, strain FAB1, hits give low values",0.957
same,normalized growth,"S. cerevisiae deletion strains, locus YFR028C, strain CDC14, hits give low values",0.962
same,normalized growth,"S. cerevisiae deletion strains, locus YGR040W, strain KSS1, hits give low values",0.929
same,normalized growth,"S. cerevisiae deletion strains, locus YGR052W, strain FMP48, hits give low values",0.911
same,normalized growth,"S. cerevisiae deletion strains, locus YGR092W, strain DBF2, hits give low values",0.879
same,normalized growth,[2],0.829 (active)
same,normalized growth,"S. cerevisiae deletion strains, locus YHR079C, strain IRE1, hits give low values",0.843
same,normalized growth,"S. cerevisiae deletion strains, locus YHR082C, strain KSP1, hits give low values",0.932
same,normalized growth,"S. cerevisiae deletion strains, locus YHR205W, strain SCH9, hits give low values",0.815
same,normalized growth,"S. cerevisiae deletion strains, locus YIL147C, strain SLN1, hits give low values",0.96
same,normalized growth,"S. cerevisiae deletion strains, locus YJL095W, strain BCK1, hits give low values",0.828
same,normalized growth,"S. cerevisiae deletion strains, locus YJL128C, strain PBS2, hits give low values",0.883
same,normalized growth,"S. cerevisiae deletion strains, locus YJL157C, strain FAR1, hits give low values",0.932
same,normalized growth,"S. cerevisiae deletion strains, locus YJR016C, strain ILV3, hits give low values",0.956
same,normalized growth,"S. cerevisiae deletion strains, locus YJR066W, strain TOR1 (second series), hits give low values",0.947
same,normalized growth,"S. cerevisiae deletion strains, locus YJR066W, strain TOR1, hits give low values",0.955
same,normalized growth,"S. cerevisiae deletion strains, locus YKL048C, strain ELM1, hits give low values",0.931
same,normalized growth,"S. cerevisiae deletion strains, locus YKL067W, strain YNK1, hits give low values",0.932
same,normalized growth,"S. cerevisiae deletion strains, locus YKL101W, strain HSL1, hits give low values",0.918
same,normalized growth,"S. cerevisiae deletion strains, locus YKL193C, strain SDS22, hits give low values",0.95
same,normalized growth,"S. cerevisiae deletion strains, locus YKL203C, strain TOR2, hits give low values",0.969
same,normalized growth,"S. cerevisiae deletion strains, locus YLR113W, strain HOG1, hits give low values",0.853 (active)
same,normalized growth,"S. cerevisiae deletion strains, locus YLR133W, strain CKI1, hits give low values",0.934
same,normalized growth,"S. cerevisiae deletion strains, locus YLR403W, strain SFP1, hits give low values",0.916
same,normalized growth,"S. cerevisiae deletion strains, locus YML070W, strain DAK1, hits give low values",0.891
same,normalized growth,"S. cerevisiae deletion strains, locus YMR001C, strain CDC5, hits give low values",0.963
same,normalized growth,"S. cerevisiae deletion strains, locus YMR205C, strain PFK2 (second series), hits give low values",0.926
same,normalized growth,"S. cerevisiae deletion strains, locus YMR277W, strain FCP1, hits give low values",0.956
same,normalized growth,"S. cerevisiae deletion strains, locus YNL006W, strain LST8, hits give low values",0.974
same,normalized growth,"S. cerevisiae deletion strains, locus YNL020C, strain ARK1, hits give low values",0.92
same,normalized growth,"S. cerevisiae deletion strains, locus YNL161W, strain CBK1, hits give low values",0.957
same,normalized growth,"S. cerevisiae deletion strains, locus YNL183C, strain NPR1, hits give low values",0.913
same,normalized growth,"S. cerevisiae deletion strains, locus YNL207W, strain RIO2, hits give low values",0.955
same,normalized growth,"S. cerevisiae deletion strains, locus YNL222W, strain SSU72, hits give low values",0.967
same,normalized growth,"S. cerevisiae deletion strains, locus YNL307C, strain MCK1 (second series), hits give low values",0.869
same,normalized growth,"S. cerevisiae deletion strains, locus YOL078W, strain AVO1, hits give low values",0.961
same,normalized growth,"S. cerevisiae deletion strains, locus YOL136C, strain PFK27, hits give low values",0.89
same,normalized growth,"S. cerevisiae deletion strains, locus YOR061W, strain CKA2, hits give low values",0.96
same,normalized growth,"S. cerevisiae deletion strains, locus YOR119C, strain RIO1, hits give low values",1
same,normalized growth,"S. cerevisiae deletion strains, locus YOR231W, strain MKK1, hits give low values",0.896
same,normalized growth,"S. cerevisiae deletion strains, locus YOR329C, strain SCD5, hits give low values",0.959
same,normalized growth,"S. cerevisiae deletion strains, locus YPL031C, strain PHO85, hits give low values",0.904
same,normalized growth,"S. cerevisiae deletion strains, locus YPL153C, strain RAD53, hits give low values",0.889
same,normalized growth,"S. cerevisiae deletion strains, locus YPL204W, strain HRR25, hits give low values",0.879
same,normalized growth,"S. cerevisiae deletion strains, locus YPL209C, strain IPL1, hits give low values",0.964
same,normalized growth,"S. cerevisiae deletion strains, locus YPL256C, strain CLN2, hits give low values",0.77 (active)
same,normalized growth,"S. cerevisiae deletion strains, locus YPR025C, strain CCL1, hits give low values",0.969
same,normalized growth,"S. cerevisiae deletion strains, locus YPR106W, strain ISR1, hits give low values",0.958
same,normalized growth,"S. cerevisiae deletion strains, locus YPR111W, strain DBF20, hits give low values",0.941
same,normalized growth,"S. cerevisiae deletion strains, strain NNK1, hits give low values",0.96
same,normalized growth,"S. cerevisiae deletion strains, strain TSCII, hits give low values",0.957
